Measured values reported in the supplement of paper PMC6555819.

Columns and labels:
Assay in all cases: PBM binding z-score (relative to random genomic background probes); higher = stronger binding; sequences stand for … in GC…GCGATTGACAGCGTAGAATGAAGG
[1] = system: FXR:RXRa (NR concentration 270 nM, RXRa partner concentration 90 nM)
Summary of the method: (§1)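 Ligand-free nuclear receptor dimers were bound for 1 h to custom Agilent 4×180K protein-binding microarrays. Detection used antibodies against each partner (one per run). Binding z-scores rest on regression-normalized fluorescence, with random background probes as the reference.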

[2] = system: LXRa:RXRa (NR concentration 270 nM, RXRa partner concentration 90 nM)
Summary of the method: as §1

[3] = system: LXRa homodimer (NR concentration 270 nM)
Summary of the method: as §1

[4] = system: LXRb:RXRa (NR concentration 270 nM, RXRa partner concentration 90 nM)
Summary of the method: as §1

[5] = system: LXRb homodimer (NR concentration 270 nM)
Summary of the method: as §1

[6] = system: PPARa:RXRa (NR concentration 270 nM, RXRa partner concentration 90 nM)
Summary of the method: as §1

[7] = system: PPARg:RXRa (NR concentration 180 nM, RXRa partner concentration 90 nM)
Summary of the method: as §1

[8] = system: PPARg:RXRa 270nM:90nM, anti-RXR (NR concentration 270 nM, RXRa partner concentration 90 nM)
Summary of the method: as §1

[9] = system: PPARg:RXRa 30nM:10nM, anti-RXR (NR concentration 30 nM, RXRa partner concentration 10 nM)
Summary of the method: as §1

[10] = system: PPARg:RXRa 90nM:30nM, anti-RXR (NR concentration 90 nM, RXRa partner concentration 30 nM)
Summary of the method: as §1

[11] = system: PPARg:RXRa DBDmut IVT, anti-RXR (DBD mutation: RXRa K156A/R161A, NR concentration 270 nM, RXRa partner concentration 90 nM)
Summary of the method: as §1

[12] = system: PPARg:RXRa IVT, anti-PPARg (NR concentration 270 nM, RXRa partner concentration 90 nM)
Summary of the method: as §1

[13] = system: PPARg DBDmut:RXRa IVT, anti-PPARg (DBD mutation: PPARg1 K132A/R137A, NR concentration 270 nM, RXRa partner concentration 90 nM)
Summary of the method: as §1

[14] = system: PPARg DBDmut IVT, anti-PPARg (DBD mutation: PPARg1 K132A/R137A, NR concentration 270 nM)
Summary of the method: as §1

[15] = system: PPARg homodimer (NR concentration 180 nM)
Summary of the method: as §1

[16] = system: PXR:RXRa (NR concentration 270 nM, RXRa partner concentration 90 nM)
Summary of the method: as §1

[17] = system: PXR homodimer (NR concentration 270 nM)
Summary of the method: as §1

[18] = system: RARa:RXR (NR concentration 270 nM, RXRa partner concentration 90 nM)
Summary of the method: as §1

[19] = system: RARa homodimer (NR concentration 270 nM)
Summary of the method: as §1

[20] = system: RARb:RXRa (NR concentration 270 nM, RXRa partner concentration 90 nM)
Summary of the method: as §1

Sequence	PBM binding z-score [1]	PBM binding z-score [2]	PBM binding z-score [3]	PBM binding z-score [4]	PBM binding z-score [5]	PBM binding z-score [6]	PBM binding z-score [7]	PBM binding z-score [8]	PBM binding z-score [9]	PBM binding z-score [10]	PBM binding z-score [11]	PBM binding z-score [12]	PBM binding z-score [13]	PBM binding z-score [14]	PBM binding z-score [15]	PBM binding z-score [16]	PBM binding z-score [17]	PBM binding z-score [18]	PBM binding z-score [19]	PBM binding z-score [20]
GCTTGTGGATCAAGGTTAAGAAAGACTAAGCTAA	0.286	0.783	-0.433	0.442	-0.254	1.52	0.82	1.79	0.395	1.24	0.991	1.19	-0.0361	0.0112	0.339	0.429	-0.166	0.735	-0.249	0.702
CGAACTAGGTCAAGGACAGTCAATCTCCGCACGC	3.39	2.64	0.323	1.57	-0.248	4.76	7.58	6.42	3.9	5.59	8.01	8.24	1.66	1.8	1.37	1.25	0.00572	2.09	0.256	4.08
CCTAGTTGGTGAAGGTCACACACGCTATAGGTAC	2.89	3.37	1.45	3.42	0.755	3.66	2.32	3.03	1.1	1.97	1.01	2.4	1.24	0.782	2.47	3.34	1.34	3.61	1.61	3.74
TAGCCTCGGTCATGGGCCAGTATACCACGCGAAC	0.333	0.687	0.0533	-0.073	-0.572	0.143	0.374	0.188	-0.674	-0.0831	-0.58	0.53	-0.301	-1	-0.0918	-0.176	-0.497	0.0375	-0.653	2.42
TATACAGGGACAAAGGCCAGAGTACGAATGTCGA	0.545	0.102	0.279	-0.249	0.97	1.19	2.9	3.98	2.12	3.3	-0.141	1.3	0.681	0.636	0.776	0.0293	0.479	0.273	0.492	1.54
TCTGCTAGGTCACTTGGTCAGCTAACGAGCTGCC	2.56	2.03	-0.292	1.38	0.874	2.97	2.53	3.31	1.62	2.28	4.06	4.55	2.55	1.22	0.811	0.889	-0.812	1.93	-0.792	3.81
ATACCAAGGTGATCGTGAGCTCGTTGATACTAAC	0.125	-0.0736	-0.322	0.0963	-0.116	0.174	0.373	-0.151	-0.316	-0.0822	0.283	1.08	0.353	0.874	0.404	-0.0195	-0.182	0.256	0.0437	0.555
ATCTCTAGGTAACCAAGTTCAGTGTATGCCGAAC	0.4	0.852	0.996	0.524	0.803	1.06	0.577	0.99	0.331	0.721	3.75	3.04	0.877	1.39	0.882	1.9	1.95	0.828	1.09	1.08
CCTTACGGGTCAAGGTTATAACACGGGTGGTACG	5.53	3.71	0.233	3.44	0.254	5.22	4.63	4.8	2.22	3.94	2.12	3.6	0.305	-0.192	2.04	3.52	0.548	4.5	0.85	4.24
TATACAGGGTCAAAGGCCAGAGGACGAATGTCGA	7.18	6.58	2.34	4.72	2.59	5.98	8.38	7.61	5.3	7.21	1.96	4.98	2.24	2.72	3.14	4.5	0.565	5.97	0.998	4.43
TCTATTAGTTGAAGGGCAACAGACGAGTCCGTTT	0.85	0.613	0.367	0.805	0.326	0.993	0.441	2.09	3.73	2.9	2.12	0.473	0.759	0.516	1.01	0.991	0.988	0.764	1.52	1.55
CCTTATGGGTCACGAGGTTATAGCACGACGAGCG	6.1	3.8	0.305	3.32	-0.173	5.75	8.15	6.96	4.18	6.72	6.86	7.13	2.07	2.59	3.76	3.9	0.436	5.4	0.87	4.43
AGAATGAGGTTACCAAAGATCGGGGAAACGCTTG	1.75	4.95	-0.394	2.39	-0.29	3.28	2.29	2.42	0.813	1.48	4.19	3.16	0.767	-0.00143	0.441	1.3	-0.247	1.86	-0.246	2.09
ATCGGAAGGTCGTGAGGTGAGTATACAGAAAGGC	2.73	1.85	0.212	1.69	0.0341	3.13	1.68	1.63	0.466	0.932	-0.372	1.37	-0.0584	0.491	1.77	1.71	0.639	2.72	1.05	2.83
CCGACTGGGGCATAAGGTAACCATAAGCCAGCCC	0.215	0.187	-0.284	-0.112	-1.47	1.08	2.79	3.22	1.32	3.24	2.94	2.7	-0.714	-0.986	0.375	-0.534	-0.805	0.0245	-0.0601	0.594
ATATGTAGGTTATCGGGTCCTTCAGTTTGCGCAT	0.663	0.859	0.528	0.856	0.389	3.24	5.01	4.43	1.77	3.45	6.92	6.98	2.02	2.6	1.69	0.963	0.468	0.74	0.677	0.829
GCTAGCAGGCCATTTGGGTCACTCAATGACGGGC	0.232	-0.126	-0.618	-0.0783	-0.885	1.34	0.697	0.632	-0.477	-0.0514	1.95	2.3	-1.31	-1.12	-0.589	0.628	0.0652	0.69	-0.931	1.63
TGTCAAAGTTCAAAGGTAACGTAGGTATCCACAC	6.64	6.44	4.15	4.46	1.58	5.79	8.31	7.65	4.86	7.25	0.105	4.5	1.01	1.42	2.88	5.78	3.36	6.75	1.57	5.06
ATATGTAGGTTAGCTGGGGTAATTCAGACTAGGC	0.983	0.79	0.216	1.28	0.815	2.91	3.61	3	0.942	2.01	6.75	6.17	1.99	1.76	0.916	1.12	0.0639	1.44	0.818	1.02
TCGAGTAGGTTATGGGCATTCAGAATGGCGTCGA	-0.455	0.186	-0.538	-0.2	-1.18	0.825	0.399	1.47	0.906	1.13	1.95	1.36	-0.529	-0.999	0.0273	-0.316	-0.754	-0.148	-0.374	0.453
ATATGTAGGTTATCGTGTCATTCAGTTTGCGCAT	0.97	1.3	0.641	1.5	0.855	3.55	5.76	5.11	2.48	4.38	7.74	7.44	2.49	2.15	1.76	1.17	0.812	1.16	0.933	1.32
TCTTGTAGATCAAAGGTTAAGAGAGCCGAAGCCT	1.58	1.77	0.0362	1.91	-0.272	4.75	8.74	8.28	8.05	8.92	1.9	3.87	0.236	-0.197	0.759	1.87	-0.162	3.06	0.341	1.9
CGTCCAAGTTCAAGGTAACGTAACAGAAAGCAGC	2.88	2.37	0.562	1.53	0.319	2.68	1.17	1.4	0.382	1.04	0.65	0.654	0.76	0.315	1.63	2.73	1.61	1.95	0.657	3.36
TCATAAAGGTAAATGCTAGGTGAAAGTCCGATCT	1.41	1.31	0.158	0.935	-0.29	1.55	0.57	2.52	4.21	3.45	3.32	1.59	0.692	0.518	1.01	0.647	0.218	1.36	0.932	1.04
CCTTACGGGTCAAGGTTATAGTACGGGTGGTACG	6.07	3.88	0.501	3.24	0.225	5.17	4.78	4.77	1.91	3.37	1.4	3.68	0.554	-0.326	2.79	3.75	0.673	4.68	1.47	4.18
GATACAGGGTCAGCTAGAGGCGAGAGTATGGAAA	4.63	2.33	-0.47	2.27	-0.792	4.46	3.77	3.24	1.08	1.87	1.45	2.17	-0.6	-0.459	1.77	2.25	-0.498	3.52	0.0279	4.1
CCGAGTAGGTTATGGGGCATCCAGGCAACGGTGA	0.103	0.375	-0.312	0.332	-0.509	2.36	3.95	4.52	1.97	4.17	2.41	3.47	0.134	-0.392	0.993	-0.0112	-0.414	0.287	0.0576	0.965
CGTAGCAGGCCAATCTGGGTCACTCAAGGCTTGA	0.309	0.88	-0.711	0.262	-0.737	2.6	2.21	2.03	-0.188	1.08	4.39	5.41	0.0881	-0.653	0.384	1.07	-0.642	1.47	-0.582	1.48
GGAAGGAGGGCAAGTTGATAGCAGAGTTTGATGG	1.04	0.798	0.562	1.5	1.47	1.92	1.2	1.53	0.406	0.957	3.75	3.16	0.411	0.837	2.03	1.44	2.2	0.685	1.5	2.54
